The results in this text go back to PubChem BioAssay.

Test [1] relates to PRMT1 (protein arginine N-methyltransferase 1). Nature of the test: PRMT1 binders on small-molecule microarrays, primary screen, biochemical, small-molecule microarray, 635 nm fluorescence (AID 1088).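 Also: binding of Prmt1 protein to compounds spotted on small-molecule microarray slides.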 The following applies: small-molecule microarray binding, higher = more signal.
Test [2] can be described thus: yeast growth modulation, basal conditions, primary screen, YJM789 clinical isolate, OD600, 24 h (AID 1089).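 Also: growth of clinical yeast isolate S. cerevisiae YJM 789 seeded 1000 cells per well; test concentration not given here.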 The conditions noted are these: S. cerevisiae YJM789 growth, higher = more signal, called active from +8 up or from −8 down.
Test [3] in a line: fission yeast growth modulation, primary screen, strain 972, OD600, 24 h, no modulator (AID 1090).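 Also: basal condition with compound alone and no growth modifier present; test concentration not given here.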 The following applies: S. pombe 972 growth, higher = more signal, called active from +8 up or from −8 down.
Test [4] can be described thus: S. cerevisiae growth modulation with rapamycin, primary screen, strain BY4716, OD600, 96 h (AID 1091). Also: test concentration not given here. The conditions noted are these: higher = more signal, called active from +8 up or from −8 down.
Test [5] concerns the target Torsin-1A-interacting protein 2 (Homo sapiens) (UniProt Q8NFQ8). Nature of the test: LULL1 binders on small-molecule microarray, primary screen, cell lysate, human LULL1 lysate, 635/667 nm fluorescence (AID 1092).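 Also: probe is lysate of COS7 cells overexpressing human LULL1; score merges per-feature 667 nm fluorescence with signal-to-noise.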 The following applies: hLULL1 lysate binding, 635 nm fluorescence, higher = more signal.
The nature of test [6]: E. coli growth modulation, two-sided OD650, primary screen, E. coli filamentation project, strain DRC41, 24 h (AID 1093).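 Also: MC1000 strain lacking acrAB efflux and sulA so SOS filamentation is blocked; test concentration not given here.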 The following applies: OD650, 24 h, higher = more signal, called active from +8 up or from −8 down.
Test [7] is described as follows: small-molecule microarray binders of probe aLefty2, primary screen, biochemical, biotinylated probe, 635/667 nm fluorescence (AID 1094).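 Also: score merges spot fluorescence near 667 nm with spot signal-to-noise ratio.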 The following applies: higher = more signal.
The test system of test [8] is Noggin (protein binding on small-molecule microarray). Nature of the test: Noggin binders on small-molecule microarray, primary screen, biochemical, 635/667 nm fluorescence (AID 1095).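 Also: score merges 667 nm feature fluorescence with signal to noise over triplicate slides.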 The following applies: 635 nm fluorescence, higher = more signal.
For test [9], the target named is Neurogenic locus notch homolog protein 3 (Homo sapiens) (UniProt Q9UM47). Nature of the test: NOTCH3 binders on small-molecule microarray, primary screen, biochemical, 635/667 nm fluorescence (AID 1096). The following applies: NOTCH3 binding, 635 nm fluorescence, higher = more signal.
The nature of test [10]: small-molecule microarray binders of probe aEGFR, primary screen, biochemical, biotinylated probe, 635/667 nm fluorescence (AID 1097).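 Also: probe is a biotinylated anti-EGFR antibody binding compounds printed on slides; score combines fluorescence near 667 nm and signal to noise of each spot.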 The conditions noted are these: higher = more signal.
Test [11] relates to Plasmodium falciparum Sir2 (PF13_0152, Sir2A). Nature of the test: pfSir2 binders on small-molecule microarrays, primary screen, biochemical, small-molecule microarray, 635 nm fluorescence (AID 1098).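 Also: score merges spot fluorescence intensity with its signal-to-noise ratio.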 The following applies: small-molecule microarray binding, fluorescence 635 nm; higher = more signal.
Test [12] can be described thus: small-molecule microarray binders of probe aDKK1, primary screen, biochemical, biotinylated probe, 635/667 nm fluorescence (AID 1099).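 Also: score merges 667nm spot fluorescence with signal to noise across triplicate slides; reference of the scale not given here.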 The following applies: higher = more signal.
The nature of test [13]: small-molecule microarray binders of probe aCHRDL2, primary screen, biochemical, biotinylated probe, 635/667 nm fluorescence (AID 1100). The following applies: higher = more signal.
Test [14] can be described thus: splicing luciferase reporter signal modulators, primary screen, spliceosome inhibition project, cell-based, HEK293, splice +/- reporter (AID 1101).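 Also: HEK293 cells carrying a splicing-competent luciferase reporter gene; test concentration not given here.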 The conditions noted are these: luminescence, 24 h, higher = more signal, called active from +8 up or from −8 down. A general note: In a reporter assay the amount or activity of a reporter protein is the signal.
For test [15], the target named is Fibroblast growth factor 10 (Homo sapiens) (UniProt O15520). Nature of the test: FGF10 binders on small-molecule microarrays, primary screen, biochemical, small-molecule microarray, 635 nm fluorescence (AID 1102). The following applies: FGF10 binding, fluorescence 635 nm, higher = more signal.
The subject of test [16] is glycogen synthase kinase-3 (GSK3A per assay name; protocol says GSK3B). Nature of the test: GSK3 binders on small-molecule microarrays, primary screen, biochemical, small-molecule microarray, 635 nm fluorescence, GSK3A (AID 1103). Also: the record names both GSK3A and GSK3B. The following applies: small-molecule microarray binding, fluorescence 635 nm; higher = more signal.
Test [17] has as its target Epidermal growth factor receptor (Homo sapiens) (UniProt P00533). Nature of the test: EGFR binders on small-molecule microarrays, primary screen, biochemical, small-molecule microarray, 635 nm fluorescence (AID 1104).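 Also: score merges 667 nm emission intensity with spot signal to noise over triplicate slides.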 The following applies: EGFR binding, higher = more signal.
Test [18] has as its target Follistatin-related protein 3 (Homo sapiens) (UniProt O95633). Nature of the test: FSTL3 binders on small-molecule microarrays, primary screen, biochemical, small-molecule microarray, 635 nm fluorescence (AID 1105).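 Also: score merges emission near 667 nm and signal to noise per printed spot across three slides.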 The conditions noted are these: FSTL3 binding, higher = more signal.
In test [19] the target is Dickkopf-related protein 1 (Homo sapiens) (UniProt O94907). Nature of the test: DKK1 binders on small-molecule microarrays, primary screen, biochemical, small-molecule microarray, 635 nm fluorescence scan (AID 1106).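 Also: score merges emission near 667 nm with signal to noise over three replicate slides.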 The conditions noted are these: DKK1 binding, higher = more signal.
For test [20], the system named is Inhibin beta A chain (activin A). Nature of the test: INHBA (activin A) binders on microarrays, primary screen, biochemical, small-molecule microarray, 635 nm fluorescence scan (AID 1107).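 Also: mouse activin A protein probed at 4.33 µg/mL on printed slides; score merges bound-protein fluorescence near 667 nm with spot signal-to-noise.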 The conditions noted are these: small-molecule microarray binding, higher = more signal.

Structures are written as SMILES. Calls of active or inactive are those of the source.

Sequence of Neurogenic locus notch homolog protein 3 (Homo sapiens) (Q9UM47 whole entry, looked up): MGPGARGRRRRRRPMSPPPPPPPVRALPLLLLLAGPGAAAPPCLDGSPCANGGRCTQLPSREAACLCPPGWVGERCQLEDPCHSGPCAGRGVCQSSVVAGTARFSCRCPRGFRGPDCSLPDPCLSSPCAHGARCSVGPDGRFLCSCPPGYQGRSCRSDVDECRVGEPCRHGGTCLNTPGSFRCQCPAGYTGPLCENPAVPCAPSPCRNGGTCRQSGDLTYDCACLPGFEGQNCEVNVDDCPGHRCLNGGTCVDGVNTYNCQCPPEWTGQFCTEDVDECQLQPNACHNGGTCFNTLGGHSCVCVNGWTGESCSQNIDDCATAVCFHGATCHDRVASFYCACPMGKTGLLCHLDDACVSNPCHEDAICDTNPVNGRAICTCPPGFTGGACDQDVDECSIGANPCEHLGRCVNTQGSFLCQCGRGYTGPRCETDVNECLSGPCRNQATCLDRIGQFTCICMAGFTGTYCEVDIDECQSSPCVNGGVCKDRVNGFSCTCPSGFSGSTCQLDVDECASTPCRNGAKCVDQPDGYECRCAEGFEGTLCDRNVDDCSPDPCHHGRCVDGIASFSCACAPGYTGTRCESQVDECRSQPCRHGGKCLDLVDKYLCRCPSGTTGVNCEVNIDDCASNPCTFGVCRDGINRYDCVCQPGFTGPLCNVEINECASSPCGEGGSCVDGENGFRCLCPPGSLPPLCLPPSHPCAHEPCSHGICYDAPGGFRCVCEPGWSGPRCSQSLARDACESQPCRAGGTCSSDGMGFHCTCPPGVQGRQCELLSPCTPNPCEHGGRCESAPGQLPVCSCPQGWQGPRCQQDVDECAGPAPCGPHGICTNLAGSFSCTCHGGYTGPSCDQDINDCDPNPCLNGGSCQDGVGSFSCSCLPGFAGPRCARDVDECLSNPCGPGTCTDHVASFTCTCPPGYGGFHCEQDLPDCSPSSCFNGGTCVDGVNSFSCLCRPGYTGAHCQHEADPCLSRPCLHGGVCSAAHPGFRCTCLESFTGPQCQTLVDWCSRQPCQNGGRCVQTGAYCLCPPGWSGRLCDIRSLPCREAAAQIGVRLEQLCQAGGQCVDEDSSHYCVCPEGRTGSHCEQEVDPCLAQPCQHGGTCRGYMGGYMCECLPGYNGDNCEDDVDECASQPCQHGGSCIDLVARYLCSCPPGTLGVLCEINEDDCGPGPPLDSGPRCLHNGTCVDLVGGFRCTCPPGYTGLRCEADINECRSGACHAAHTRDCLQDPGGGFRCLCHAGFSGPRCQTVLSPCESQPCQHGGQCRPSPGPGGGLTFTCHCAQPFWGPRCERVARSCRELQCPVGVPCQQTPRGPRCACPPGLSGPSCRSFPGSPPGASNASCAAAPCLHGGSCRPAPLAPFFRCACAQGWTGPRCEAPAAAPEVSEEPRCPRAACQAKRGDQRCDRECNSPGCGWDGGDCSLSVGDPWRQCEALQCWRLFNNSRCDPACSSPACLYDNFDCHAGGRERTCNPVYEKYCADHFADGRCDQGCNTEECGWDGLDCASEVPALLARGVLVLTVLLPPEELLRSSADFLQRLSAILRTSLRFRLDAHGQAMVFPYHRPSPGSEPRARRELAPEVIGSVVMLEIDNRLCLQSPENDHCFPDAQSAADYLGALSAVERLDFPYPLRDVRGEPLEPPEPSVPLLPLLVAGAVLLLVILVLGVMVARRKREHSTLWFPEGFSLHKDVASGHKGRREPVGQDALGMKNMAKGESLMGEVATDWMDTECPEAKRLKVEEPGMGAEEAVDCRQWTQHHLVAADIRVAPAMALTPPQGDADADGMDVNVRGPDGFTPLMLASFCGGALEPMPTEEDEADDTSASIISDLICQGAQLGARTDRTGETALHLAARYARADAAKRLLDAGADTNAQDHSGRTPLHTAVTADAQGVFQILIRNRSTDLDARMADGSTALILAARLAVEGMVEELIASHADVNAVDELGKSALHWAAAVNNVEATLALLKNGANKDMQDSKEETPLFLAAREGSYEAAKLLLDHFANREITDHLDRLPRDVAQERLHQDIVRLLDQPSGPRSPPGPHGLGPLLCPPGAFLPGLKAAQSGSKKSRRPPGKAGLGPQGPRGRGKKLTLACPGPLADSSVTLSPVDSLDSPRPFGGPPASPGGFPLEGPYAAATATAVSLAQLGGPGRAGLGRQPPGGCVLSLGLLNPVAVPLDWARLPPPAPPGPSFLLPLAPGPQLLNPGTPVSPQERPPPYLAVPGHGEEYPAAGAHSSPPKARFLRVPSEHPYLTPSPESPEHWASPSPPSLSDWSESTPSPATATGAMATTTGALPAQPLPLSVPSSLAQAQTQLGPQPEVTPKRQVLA
Sequence of Epidermal growth factor receptor (Homo sapiens) (P00533 whole entry, looked up): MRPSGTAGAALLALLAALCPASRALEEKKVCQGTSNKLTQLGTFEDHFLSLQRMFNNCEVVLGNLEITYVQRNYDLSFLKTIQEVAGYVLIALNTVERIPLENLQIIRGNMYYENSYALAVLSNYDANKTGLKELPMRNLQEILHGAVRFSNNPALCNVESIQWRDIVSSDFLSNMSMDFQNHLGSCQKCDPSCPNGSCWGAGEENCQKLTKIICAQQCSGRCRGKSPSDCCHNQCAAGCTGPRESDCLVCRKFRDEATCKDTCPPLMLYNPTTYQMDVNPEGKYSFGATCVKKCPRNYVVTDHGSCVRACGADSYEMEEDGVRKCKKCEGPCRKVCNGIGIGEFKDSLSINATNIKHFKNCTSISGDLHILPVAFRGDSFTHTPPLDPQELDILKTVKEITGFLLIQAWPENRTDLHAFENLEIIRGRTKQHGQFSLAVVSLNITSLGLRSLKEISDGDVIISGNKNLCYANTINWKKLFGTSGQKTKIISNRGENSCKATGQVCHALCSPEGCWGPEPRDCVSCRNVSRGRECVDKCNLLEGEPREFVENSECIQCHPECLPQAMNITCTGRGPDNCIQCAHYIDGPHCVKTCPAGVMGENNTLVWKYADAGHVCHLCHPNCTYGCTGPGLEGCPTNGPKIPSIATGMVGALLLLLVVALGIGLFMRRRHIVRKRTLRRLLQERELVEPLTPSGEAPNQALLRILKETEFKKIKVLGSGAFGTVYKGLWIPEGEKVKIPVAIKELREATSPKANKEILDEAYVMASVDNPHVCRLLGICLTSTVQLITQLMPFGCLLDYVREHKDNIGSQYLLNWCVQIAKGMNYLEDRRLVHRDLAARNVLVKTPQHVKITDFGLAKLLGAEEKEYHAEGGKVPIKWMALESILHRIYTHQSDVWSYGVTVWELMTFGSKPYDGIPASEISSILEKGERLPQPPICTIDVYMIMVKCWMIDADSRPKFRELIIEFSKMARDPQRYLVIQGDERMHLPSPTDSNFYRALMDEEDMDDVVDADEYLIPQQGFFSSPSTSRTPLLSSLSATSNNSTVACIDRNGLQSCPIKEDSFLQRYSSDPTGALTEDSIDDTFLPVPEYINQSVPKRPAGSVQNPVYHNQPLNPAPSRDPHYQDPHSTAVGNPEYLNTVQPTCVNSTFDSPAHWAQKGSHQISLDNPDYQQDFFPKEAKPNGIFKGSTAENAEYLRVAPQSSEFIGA
Sequence of Dickkopf-related protein 1 (Homo sapiens) (O94907 whole entry, looked up): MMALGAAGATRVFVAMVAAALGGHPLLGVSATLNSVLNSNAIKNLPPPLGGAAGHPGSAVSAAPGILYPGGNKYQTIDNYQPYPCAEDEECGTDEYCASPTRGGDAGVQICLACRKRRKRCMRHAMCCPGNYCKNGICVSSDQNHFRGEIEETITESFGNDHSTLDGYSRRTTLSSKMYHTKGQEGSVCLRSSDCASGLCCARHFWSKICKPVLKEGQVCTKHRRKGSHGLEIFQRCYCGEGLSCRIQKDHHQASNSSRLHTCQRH
Sequence of Torsin-1A-interacting protein 2 (Homo sapiens) (Q8NFQ8 whole entry, looked up): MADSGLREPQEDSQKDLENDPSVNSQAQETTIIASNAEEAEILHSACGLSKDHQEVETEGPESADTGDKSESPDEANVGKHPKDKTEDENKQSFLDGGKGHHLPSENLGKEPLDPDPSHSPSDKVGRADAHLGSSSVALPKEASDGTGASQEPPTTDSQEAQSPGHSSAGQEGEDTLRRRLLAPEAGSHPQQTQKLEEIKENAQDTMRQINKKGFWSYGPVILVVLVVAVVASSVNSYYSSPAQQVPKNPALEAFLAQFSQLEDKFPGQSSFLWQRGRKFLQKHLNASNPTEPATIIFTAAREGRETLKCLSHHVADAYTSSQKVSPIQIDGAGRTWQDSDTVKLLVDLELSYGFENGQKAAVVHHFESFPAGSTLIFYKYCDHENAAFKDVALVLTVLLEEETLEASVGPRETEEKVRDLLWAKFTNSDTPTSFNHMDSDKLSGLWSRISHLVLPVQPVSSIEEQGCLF
Sequence of Fibroblast growth factor 10 (Homo sapiens) (O15520 whole entry, looked up): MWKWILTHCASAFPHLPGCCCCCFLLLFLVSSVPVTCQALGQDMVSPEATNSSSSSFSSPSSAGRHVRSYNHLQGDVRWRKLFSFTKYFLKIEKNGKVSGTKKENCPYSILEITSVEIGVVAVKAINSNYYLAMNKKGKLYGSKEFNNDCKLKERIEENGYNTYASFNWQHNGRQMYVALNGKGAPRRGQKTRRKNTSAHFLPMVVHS
Sequence of Follistatin-related protein 3 (Homo sapiens) (O95633 whole entry, looked up): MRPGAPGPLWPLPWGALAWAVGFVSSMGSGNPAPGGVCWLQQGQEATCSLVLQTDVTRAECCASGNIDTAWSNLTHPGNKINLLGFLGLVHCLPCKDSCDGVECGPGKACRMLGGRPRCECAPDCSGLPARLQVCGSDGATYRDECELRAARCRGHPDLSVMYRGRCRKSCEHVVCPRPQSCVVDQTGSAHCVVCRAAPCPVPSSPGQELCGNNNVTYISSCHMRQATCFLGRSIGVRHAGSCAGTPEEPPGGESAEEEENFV

For the molecule `Cc1ccc(S[C@]2(C(=O)NC(C)C)CC(=O)N(C3Cc4ccccc4C3)[C@@H]2c2ccc(CO)cc2I)cc1`, the composite z-score in test [1] was 0.871; in test [5] it was 3.32; in test [7] it was -0.0131; in test [8] it was -0.0975; in [9], -0.505; in test [10] it was -0.37. Moreover, the composite z-score in [11] is 0.944; in test [12], -0.253; in [13] it was -0.398; in test [15] it was -0.651; in [16], 0.1; in test [17], -0.922. Also, the composite z-score was -1.13 in [18], -1.18 in test [19] and -0.696 in test [20]. In addition, the z-score was -0.801 (inactive) in test [2]; -2.68 (inactive) in test [3]; -0.0369 (inactive) in test [4]; 0.733 (inactive) in test [6]; -1.44 (inactive) in [14].
Turning to `Cc1ccc(S[C@]2(C(=O)NC(C)C)CC(=O)N(Cc3ccccc3C(F)(F)F)[C@@H]2c2ccc(CO)cc2I)cc1`, the composite z-score was 1.13 in [1]; 0.515 in test [5]; 0.0844 in [7]; -0.76 in test [8]; -0.669 in test [9]; -0.283 in [10]. Moreover, the composite z-score was 1.29 in [11]; 0.386 in test [12]; 1.09 in [13]; -1.41 in test [15]; -1.1 in [16]; -1.64 in test [17]. The composite z-score was -1.29 in test [18], -1.7 in test [19] and 0.889 in [20]. The z-score is -2.32 (inactive) in [2]; -4.49 (inactive) in test [3]; 1.18 (inactive) in [4]; -1.73 (inactive) in test [6]; -1.42 (inactive) in test [14].
In the case of `Cc1ccc(F)cc1S(=O)(=O)N[C@@H]1CCN(Cc2ccc(OC(C)C)cc2)C1`, the composite z-score in [1] was -0.43; in test [5] it was -0.526; in [7] it was -0.218; in test [8] it was 0.313; in test [9] it was -0.877; in test [10], -0.273. Besides, the composite z-score is -0.38 in test [11]; -0.428 in [12]; -0.272 in test [13]; -0.514 in test [15]; -0.654 in test [16]; -0.662 in test [17]. The composite z-score is -0.746 in test [18], 0.183 in test [19] and 0.834 in test [20]. In addition, the z-score in test [2] is -1.01 (inactive); in [3], -14.4 (active); in test [4] it was -0.839 (inactive); in [6], -19.6 (active); in test [14], 2.97 (inactive).
With `COC(=O)[C@@]1(Cc2ccc(OC)cc2)[C@H]2c3cc(C(=O)N4CCCC4)n(CCc4cc5ccccc5[nH]4)c3C[C@H]2CN1C(=O)c1ccccc1`, the composite z-score was determined as 0.907 in test [1]; 3.43 in [5]; 0.507 in [7]; 0.364 in test [8]; 1.05 in test [9]; 0.0464 in [10]. Besides, the composite z-score was 1.52 in test [11]; 1.64 in test [12]; 1.43 in test [13]; 0.893 in test [15]; 0.591 in test [16]; 0.124 in test [17]. In addition, the results for the composite z-score in test [18], in test [19] and in test [20] were 1.2, -0.281 and 0.881, respectively. The z-score in test [2] is 0.596 (inactive); in test [3], 2.61 (inactive); in test [4], 1.72 (inactive); in [6] it was -0.12 (inactive); in test [14], 0.0555 (inactive).
As for `C=C(/C=C/CNS(=O)(=O)c1ccc(C)cc1)[C@H](O)[C@H]1CCCN1S(=O)(=O)c1ccccc1[N+](=O)[O-]`, the composite z-score in [1] is 0.13; in test [5] it was -0.271; in test [7], -0.0948; in [8], 1.3; in test [9], 0.291; in test [10] it was 0.0408. Further, the composite z-score in [11] amounted to 0.61; in test [12] it was 0.0684; in test [13] it was 0.0163; in test [15], 0.582; in test [16], 0.139; in test [17], 0.669. Also, the composite z-score in test [18] came to 0.998; in test [19] it was 0.727; in test [20] it was 0.809. Moreover, the z-score in test [2] is 1.27 (inactive); in [3], 0.24 (inactive); in test [4], 1.72 (inactive); in test [6] it was 0.913 (inactive); in [14], -0.112 (inactive).
